Data taken from PubChem BioAssay AID602449 (Sanford-Burnham Center for Chemical Genomics, 2012).
Hit rate of the full screen: of about 360,000 compounds, about 5,000 (1.4%) were called active.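 How the source made its calls: active means inhibition of 50% or more, scaled per plate between neutral and stimulator controls; inactive means the rest.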 The full list was thinned out, with actives kept by preference.

Assay: blockers of Ca2+-induced mitochondrial swelling – biochemical, isolated mouse mitochondria, absorbance, primary screen (AID 602449);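 further: 0% = DMSO wells given calcium and 100% = 1 mM EGTA wells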
Details: 30 min, at 10 µM, hits give high values
For `CC(C)(C)Nc1c(-c2cccs2)nc2ccccn12`, the inhibition was 0.8% (inactive).
For `COCCN1C(=O)C(=O)/C(=C(/O)c2ccc(S(=O)(=O)N3CCCCC3)cc2)C1c1ccc(OC)c(OC)c1` (stereo unspecified), the inhibition was -0.3% (inactive).
With `Cc1cc2nc(SCCN3CCOCC3)[nH]c2cc1C` the inhibition was 0% (inactive).
In the case of `COc1ccccc1CNC(=O)CCCNS(=O)(=O)c1cccc2nsnc12`, the inhibition is reported as -0.6% (inactive).
With `CCc1cccc(NC(=S)N(CCN(C)C)C2CCN(C(C)C)CC2)c1` the inhibition was -1.2% (inactive).
In the case of `CCOC(=O)c1c(NC(=O)COC(=O)c2ccc(S(=O)(=O)C(F)F)cc2)sc(C(=O)N(C)C)c1C`, the inhibition is reported as -0.1% (inactive).
With `Cc1ccc(C(=O)Nc2c(-c3ccccc3)[nH][nH]c2=O)cc1` the inhibition was -0.8% (inactive).
For `COc1cc(NC(=S)NCc2ccco2)c(OC)cc1Cl`, the inhibition was 1.7% (inactive).
In the case of `Cc1cc(Cl)ccc1-c1nc(NCCN(C)C)nc2ccsc12`, the inhibition is reported as 1.8% (inactive).
For `COc1ccc(S(=O)(=O)N2CCN(C(C)C(=O)Nc3ccc(C(C)C)cc3)CC2)cc1` (stereo unspecified), the inhibition was 0.5% (inactive).
With `Cc1nc2c(OCc3cccc(Cl)c3)cccn2c1N(C)CC1CC1` the inhibition was 88.2% (active).
In the case of `COc1ccc(NC(=O)c2cccc(Cl)c2)c[n+]1[O-]`, the inhibition is reported as 1.1% (inactive).
With `Nc1nnc(SCC(=O)Nc2ccc3nc(SCC(=O)Nc4ccccc4)sc3c2)s1` the inhibition was 95.5% (active).
In the case of `COc1ccc(S(=O)(=O)N[C@@H]2C=C[C@@H](CC(=O)N3CCc4ccccc4C3)O[C@@H]2CO)cc1`, the inhibition is reported as 0.4% (inactive).
With `CC(C)(CCl)C(=O)Nc1ccc(Sc2ccc(F)cc2)cc1` the inhibition was 73.1% (active).
In the case of `Cc1ccc(CNC(=O)CCC(=O)N2CC(C)Sc3ccccc32)cc1` (stereo unspecified), the inhibition is reported as -1.8% (inactive).
With `Cc1ccc(S(=O)(=O)Nc2ccc3ncccc3c2)cc1` the inhibition was 85% (active).
With `CC1(C)CC(=O)c2sc(N)nc2C1` the inhibition was 83.2% (active).
With `CN1CCC[C@@H]1CCO[C@](C)(c1ccccc1)c1ccc(Cl)cc1` the inhibition was 78% (active).
For `S=C(NCC1COc2ccccc2O1)Nc1ccc(Br)cc1` (stereo unspecified), the inhibition was 91.4% (active).
For `Cn1nnnc1SCC(=O)Nc1cccc(S(=O)(=O)N2CCCCC2)c1`, the inhibition was -0.1% (inactive).
With `CN(CC(=O)Nc1ccc(Cl)cc1)CC(=O)Nc1cccc2ccccc12` the inhibition was 0.6% (inactive).
In the case of `CSCC[C@H](NC(=O)N1CCn2c1nc1ccccc12)C(=O)NCc1ccc2c(c1)OCO2`, the inhibition is reported as -2.6% (inactive).
With `O=C(CCN1C(=O)COc2ccccc21)NCCCN1CCN(c2ccc(F)cc2)CC1` the inhibition was -0.5% (inactive).
For `O=C(C1CCC1)N1CCc2cc(S(=O)(=O)NCc3cccnc3)ccc21`, the inhibition was -1.1% (inactive).
In the case of `CC1=C(C(=O)NC2CC(C)(C)Cc3c2cnn3-c2ccc(C)cc2)OCCO1` (stereo unspecified), the inhibition is reported as -0.2% (inactive).
With `O=C(NC1CCCC1)C1c2ccccc2OCC(=O)N1CC(F)(F)F` (stereo unspecified) the inhibition was -0.2% (inactive).
For `CC(=O)N1CCC(C(=O)Nc2nc(-c3ccccc3)ns2)CC1`, the inhibition was -2% (inactive).
For `CC(=O)Nc1ccc(NC(=O)COc2ccccc2C(=O)Nc2cccc(Cl)c2Cl)cc1`, the inhibition was 6.8% (inactive).
For `O=C1c2ccccc2[C@@H]2C[C@@H](O)[C@H](Nc3ccccc3Cl)CCN12`, the inhibition was -0.5% (inactive).
In the case of `COc1ccc2sc(N(CCCN(C)C)C(=O)c3ccc(S(=O)(=O)N(C)C4CCCCC4)cc3)nc2c1`, the inhibition is reported as 82.5% (active).
For `O=C(c1cc(-c2ccc(O)cc2)on1)N1CCOCC1`, the inhibition was -1.3% (inactive).
With `Fc1cccc(Cc2c(-c3cccc(Cl)c3)nc3ccc(Br)cn23)c1` the inhibition was 2.5% (inactive).
In the case of `O=C(Nc1nnc(SCc2ccccc2Cl)s1)c1cccc([N+](=O)[O-])c1`, the inhibition is reported as 96.3% (active).
For `CC(=O)OC1CCC2C3CCC4=C(CC(F)C(=O)C4)C3CCC12C` (stereo unspecified), the inhibition was 1.6% (inactive).
With `CN(CC(=O)Nc1ccc(S(=O)(=O)N2CCCC2)cc1)Cc1ccc(Cl)c(Cl)c1` the inhibition was 3.3% (inactive).
In the case of `COc1cccc(C(=O)CC(=O)C(=O)Nc2ccc([N+](=O)[O-])cc2C)c1`, the inhibition is reported as -17.7% (inactive).
In the case of `CCCCc1nc(NCCN)c(C#N)c2c1CSC(C)(C)C2`, the inhibition is reported as 108% (active).
For `CCC(=O)OCc1c(C(F)(F)F)nn(C)c1Oc1cccc(C(F)(F)F)c1`, the inhibition was 1.5% (inactive).
For `Cc1nn(-c2ccccc2)c(CC(C)(C)C(=O)O)c1C(=O)O`, the inhibition was -5.4% (inactive).
With `COc1ccc(N2CC(C(=O)NCCN3C(=O)S/C(=C\c4cccnc4)C3=O)CC2=O)c(OC)c1` (stereo unspecified) the inhibition was -0.2% (inactive).
For `O=S(=O)(Nc1ccccc1N1CCOCC1)c1ccc(Cl)s1`, the inhibition was -0.7% (inactive).
For `O=C(NC(=S)N1CCCCC1c1cccnc1)c1ccccc1` (stereo unspecified), the inhibition was -1.5% (inactive).
In the case of `N#Cc1ccc(C(=O)Nc2nc(-c3cccs3)c(C(=O)C(F)(F)F)s2)cc1`, the inhibition is reported as 87.5% (active).
For `COc1ccc(NC(=S)NCc2cccs2)c(OC)c1`, the inhibition was 2.2% (inactive).
With `CC1CCN(c2ccc(-c3ccc(NC(=O)c4ccco4)cc3)nn2)CC1` the inhibition was 0.3% (inactive).
In the case of `CCn1cc(CN2CCC(C(=O)Nc3cccc(-c4cccc(Cl)c4)c3)CC2)cn1`, the inhibition is reported as -0.3% (inactive).
For `COC(=O)[C@@]12C[C@@H](CC(=O)NCCCCc3ccccc3)C(=O)N(Cc3ccccc3)C1=CCC(C)(C)C2`, the inhibition was -0.7% (inactive).
For `CCOC(=O)c1ccc(N/C(=N/S(=O)(=O)c2ccccc2)c2ccccc2)cc1`, the inhibition was 1.7% (inactive).
For `Cc1cccc(COc2ccccc2/C=N/Nc2ccc([N+](=O)[O-])cc2)c1`, the inhibition was 69.1% (active).
In the case of `CC1=C(C)CC(C(=O)NC(C)CCc2ccccc2)C(C(=O)O)C1` (stereo unspecified), the inhibition is reported as -1.3% (inactive).
For `Cc1nnc(SC(C(=O)Nc2cc(Cl)cc(Cl)c2)c2ccccc2)[nH]c1=O` (stereo unspecified), the inhibition was 86.4% (active).
In the case of `CS(=O)(=O)N(CC(=O)Nc1ccc(F)cc1)C1CCCCC1`, the inhibition is reported as 1.1% (inactive).
For `CCOc1cc(CNn2c(C)nnc2SCC(=O)NC(C)(C)C)ccc1OCC(=O)NC(C)(C)C`, the inhibition was -1.3% (inactive).
In the case of `CC1(C)S[C@@H]2[C@H](NC(=O)COc3ccccc3)C(=O)N2C1C(=O)OCc1ccccc1` (stereo partly specified), the inhibition is reported as 2.2% (inactive).
For `CC(=O)Nc1nc2c(s1)C(=O)NCC(C)(C)C2`, the inhibition was 0% (inactive).
For `O=S(=O)(Nc1ccc(Oc2ncccn2)c(Cl)c1)c1ccc(F)cc1`, the inhibition was -1.6% (inactive).
For `CC(=O)N/N=C(\C)c1ccc(Br)cc1Br`, the inhibition was -4.6% (inactive).
With `COc1ccc(C(=O)NC2(C(F)(F)F)NC(=O)N(CCCc3ccccc3)C2=O)c(OC)c1OC` (stereo unspecified) the inhibition was 11.9% (inactive).
With `O=C(CCN1C(=O)C2CCCCC2C1=O)Nc1ccc(OC(F)F)cc1` (stereo unspecified) the inhibition was -2% (inactive).
For `O=C1CC(c2ccccc2)=NN1c1ccc([N+](=O)[O-])cc1`, the inhibition was 91.3% (active).
